Sampled rows, rich in hits. Any-hit rate of the full collection: about 7.8%.
LASV entry inh: blocks Lassa virus binding to or entry into cells; Lassa virus pseudotype entry inhibition, cell reporter; Potency, µM (doses to about 37.9 µM), inactives show top-dose activity change, negative = inhibition, most hits filed as inhibitors; 1.2% of 300,000 active; AID 540256; calls by dose curve; tested in HEK293 cells; further: potency means the concentration at half of the fitted maximal effect; nearly all actives have a fitted effect of over 50% in size
HCV inhibitor: inhibitors of hepatitis C virus infection | Huh7.5.1 HCVcc-Cre infection, luciferase reporter, 44 h | Potency, µM (highest dose often 41.8 µM), for the others: top-dose activity change, negative = inhibition, usual class: inhibitors | 3.4% of 340,000 active; active means well fitted inhibition curve with a large enough effect; inconclusive means small, poorly fitted or top-dose-only effect, or another doubt; inactive means no such curve, though single readings can be large or run the other way; further: potency means the concentration at half of the fitted maximal effect
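A cell-based infection assay in which seeded cells (1,000 per well) receive test compound after 4 h, are inoculated with HCVcc-Cre at approximately 0.5 moi, and are incubated 44 h before luminescence detection.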
Vaccinia mCherry: inhibitors of vaccinia virus infection (mCherry reporter signal); Vaccinia virus mCherry reporter infection, fluorescence; Potency, µM (top dose mostly 36.5 µM), for the others: top-dose activity change, negative = inhibition, usual class: inhibitors; 0.63% of 310,000 active; calls by dose curve; tested in A549 cells; further: potency means the concentration at half of the fitted maximal effect; nearly all actives have a fitted effect of over 35% in size
Marburg entry inh: Marburg virus entry inhibition; 1.8% of 300,000 active; Marburg virus pseudotyped entry inhibition, cell reporter; Potency, µM (highest dose often 37.8 µM), for inactives: at the top dose activity change, negative = inhibition, most hits filed as inhibitors; calls by dose curve; tested in HEK293 cells; further: potency means the concentration at half of the fitted maximal effect
VACV Venus inh: vaccinia inhibition (Venus reporter); Vaccinia virus Venus reporter expression, fluorescence; Potency, µM (titrated, usually from 36.5 µM), for inactives: at the top dose activity change, negative = inhibition, actives largely listed as inhibitors; 0.46% of 330,000 active; calls by dose curve; tested in A549 cells; further: potency means the concentration at half of the fitted maximal effect; nearly all actives have a fitted effect of over 30% in size
HCMV inh: inhibitors of human cytomegalovirus; AID 1259415; activity change, negative = inhibition, % at 57.5 µM; 4.5% of 410,000 active; HFF cells, HCMV-luciferase reporter, 72 h; stronger effect = lower value; in the data active means activity change below about -60%; inconclusive means no clear call, values can overlap the other calls; inactive means above about -39%
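HFF cells seeded 16 h at 37C, treated with compounds, infected with luciferase-reporter HCMV at MOI 1 PFU/cell; luciferase read at 72 h post infection, normalized to buffer-only and Salinomycin controls.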
The depositor's hits bear a star; i = inactive; ? = inconclusive; nt = not tested or not shown; ! = repeats disagree; [ ] = dose if it differs, or a comment. On the % scale 0 is the no-effect control and ±100 the full control effect.

SMILES | LASV entry inh | HCV inhibitor | Vaccinia mCherry | Marburg entry inh | VACV Venus inh | HCMV inh
Fc1cccc(-c2cc3nc4c(c(N5CCN(c6cnccn6)CC5)n3n2)CCCC4)c1 | nt | nt | nt | -1.5% | nt | nt
Cc1cccc(C(=O)NC2CC3CCCC(C2)N3S(=O)(=O)c2ccccc2)c1 (configuration not stated) | 13µM* | ? | ? | ? | -24.2% | -30.6
CC(C)(C)n1nnnc1CN(Cc1ccco1)Cc1cc2cc3c(cc2[nH]c1=O)OCO3 | -12.7% | -5.5% | nt | -2.6% | -24.6% | -64.8*
COc1ccc(C(=O)O/N=C/c2c(C(F)(F)F)nn(C)c2SCc2ccccc2Cl)cc1 | ? | ? | nt | ? | nt | -82.1*
Cc1ccc(CNc2nc3ccccc3s2)s1 | 6.31µM* | -16.5% | nt | ? | ? | 54.1
Cc1cccc(NC(=O)c2ccc(F)c(S(=O)(=O)NCc3ccco3)c2)c1 | nt | ? | nt | nt | nt | -14.2
CC(=O)c1cccc(S(=O)(=O)N2CCN(CCOc3ccccc3)CC2)c1 | nt | ? | nt | nt | nt | -61.3*
Cc1ccc(NC(=S)c2nc3ccccc3[nH]2)c(C)c1 | ? | -14.6% | ? | ? | -27.6% | 49.6
CCCCc1ccc(NC(=O)c2ccc(N(C)S(C)(=O)=O)cc2)cc1 | -19.3% | ? | -10.4% | ? | -23.2% | -80.9*
COc1ccccc1/C=c1/[nH]c(=O)/c(=C\c2ccccc2OC)[nH]c1=O | nt | nt | -0.9% | nt | -11.2% | nt
O=C(Cc1ccc(OCc2ccccn2)cc1)NO | nt | nt | 13.9% | nt | -11.1% | nt
COC(=O)C1=C(C(=O)OC)[C@@H]2N(C)c3ccccc3[C@@]23CCC(=O)N(CC(C)C)C3=N1 | nt | nt | nt | 8.1%[14.2 µM] | nt | nt
CCOC(=O)C1(CCc2ccccc2)CCN(Cc2ccc(C(=O)OC)cc2)CC1 | nt | -16.5% | nt | nt | nt | -10.4
CCCCCCCC(=O)Nc1ccc(C(=O)N/N=C/c2cccc([N+](=O)[O-])c2)cc1 | ? | ? | -13.6% | ? | -3.1% | -69.4*
NC(=O)NOCc1ccc(Cl)cc1Cl | ? | 9.9% | 6.1% | -10.9%[46.1 µM] | -7.2% | -37.4
CCCCn1c(-c2ccccc2)cnc1SCC(=O)NCCc1ccc(OC)c(OC)c1 | ? | 11.2µM* | -7.4% | ? | -26.0% | 13.5
CS/C(=C\[N+](=O)[O-])Nc1ccc(OC(F)(F)F)cc1 | nt | -22.8% | nt | nt | nt | -61.3*
c1ccc(Nc2nc(-c3ccccc3)ns2)cc1 | ? | ? | -11.4% | 10µM* | -9.4% | 141.0
O=C(NCCC1=CCCCC1)c1ccc2c(c1)N(Cc1ccc(Cl)cc1)C(=O)c1ccccc1S2(=O)=O | ? | nt | -12.5% | 11.2µM* | -23.2% | 31.0
O=C(CCS(=O)(=O)c1nc(-c2ccc3c(c2)OCO3)cc(C(F)(F)F)n1)Nc1ccc(F)cc1F | 11.6%[46.1 µM] | nt | ? | ? | -14.6% | 40.3
O=C(CC1NCCNC1=O)Nc1cccc(F)c1 (configuration not stated) | 15.9%[46.1 µM] | nt | -13.2% | ? | -5.0% | -14.4
O=C(NCCc1nc2ccccc2[nH]1)c1cccc(Br)c1 | 2.5% | ? | -11.5% | 0.8%[46.1 µM] | -8.1% | -70.0*
Cc1ccc(NC(=O)C(Cc2c[nH]c3ccccc23)NC(=O)OCC(C)C)cc1 (configuration not stated) | ? | nt | -10.6% | ? | -6.2% | -2.1
COCCCNc1nccc2[nH]c(-c3cccc(C)c3)nc12 | nt | nt | nt | nt | nt | 25.5
CCn1c(=O)c2sccc2n2c(CCCC(=O)N3CCN(c4ccc(OC)cc4)CC3)nnc12 | -11.1%[46.1 µM] | nt | -16.1% | nt | -13.3% | -29.8
SMILES | LASV entry inh | HCV inhibitor | Vaccinia mCherry | Marburg entry inh | VACV Venus inh | HCMV inh
O=C1NC(=O)/C(=C/c2cccc(O)c2)N1 | nt | 3.0% | i | nt | -1.5% | -7.9
CC[N+](CC)(CC)CCOc1ccc(/C=C/c2ccccc2)cc1 | nt | ? | -14.7% | nt | -28.3% | -99.1*
CCOC(=O)CNC(=O)CSc1ncnc2c1nnn2-c1ccc(F)cc1 | 9.4% | 4.0% | nt | 0.2% | -10.7% | -67.5*
CCc1cc2c(N3CCCCC3)ncnc2s1 | 1.8% | 11.2µM* | nt | -18.0% | -22.1% | -25.9
Cc1cccc(NC(=O)N2CCN(Cc3ccc(Cl)cc3)CC2)c1 | ? | ? | -10.2% | ? | -27.2% | -62.9*
Cc1ccc(OC(=O)CN2C(=O)c3ccccc3C2=O)cc1C | 24.0%[46.1 µM] | 5.4% | i | 20.3%[46.1 µM] | -13.1% | -61.0*
O=C(Nc1ccc(Cl)c(S(=O)(=O)Nc2ccccc2Cl)c1)c1cccs1 | ? | -7.0% | -15.8% | -30.9% | -14.3% | -16.9
Cc1cc(C)nc(/N=C(\N)Nc2ccc(S(=O)(=O)O)cc2)n1 | 20.9%[46.1 µM] | -0.6% | i | 9.0%[46.1 µM] | -7.2% | -6.8
Cc1ccc(C(=O)N2CCC(C(=O)c3ccc(F)cc3)CC2)cc1 | nt | ? | nt | nt | nt | -6.8
Cc1cc(N2CCN(C)CC2)n2nc(-c3ccc(Cl)cc3)nc2n1 | nt | -5.7% | 7.94µM* | nt | ? | 56.2
CCc1cc(C(=O)Cc2ccc(F)cc2)c(O)cc1O | ? | 3.2% | -12.3% | ? | ? | -77.2*
CCN(CC)S(=O)(=O)c1ccc(N2CCOCC2)c(NC(=O)C2CC2)c1 | 12.8% | ? | -7.7% | -8.0%[46.1 µM] | -3.7% | -18.7
COc1ccc(C(CC(=O)O)c2ccc3c(c2)OCO3)cc1 (configuration not stated) | -8.3% | 35.0% | -16.6% | -13.7% | -8.3% | 64.4
CC(C)[C@H](NC(=O)N1c2ccccc2NC(=O)[C@@H]1C(C)C)C(=O)N1CCC(C(=O)O)CC1 | nt | 31.6µM* | -5.2% | nt | -4.8% | 39.5
FC(F)Oc1ccc(NC(=S)NC2CCSc3ccccc32)cc1 (configuration not stated) | -23.2% | -18.5% | -24.9% | -28.6% | ? | -82.3*
CCN(CC)C(=O)c1c(-c2ccccc2)c(-c2ccccc2)nn(CC)c1=O | 8.8%[46.1 µM] | nt | -2.1% | ? | -4.1% | 6.7
Oc1ccc(/C=C/c2ccnc3ccccc23)cc1 | ? | 8.91µM* | ? | ? | -28.9% | -60.9*
CCN1[C@H](C(=O)NCCOC)[C@@H](CO)[C@@H]2Cn3c(ccc(-c4ccc(C(=O)N(C)C)cc4)c3=O)[C@@H]21 | nt | nt | nt | nt | nt | 11.7
Cc1cc(Br)c2nc(-c3cccc(Br)c3)c(Cc3cccc(Cl)c3)n2c1 | nt | nt | nt | nt | nt | 111.3
CC/C(=N\N1CCCCCC1)c1c(O)n(-c2ccccc2C)c(=O)[nH]c1=O | 10µM* | ? | ? | -21.0% | -19.8% | ?
Cc1ccccc1N=CC1=C(O)c2ccccc2C1=O | 10µM* | -2.7% | -9.6% | 8.91µM* | 3.4% | 22.5
CC(C)(C)c1csc(NC(=O)c2ccccc2O)n1 | ? | 22.4µM* | ? | 11.2µM* | ? | -93.9*
Fc1ccccc1COc1cccc(/C=N/n2cnnc2)c1 | 16.9% | 17.2% | nt | ? | nt | -26.1
CN(C(=O)CSc1nc2ccc(NC(=O)c3cccc(F)c3)cc2s1)c1ccccc1 | -26.2%[46.1 µM] | nt | -8.9% | ? | -29.2% | -74.6*

Screening data: PubChem, National Center for Advancing Translational Sciences (NCATS)
